Test results from PubChem BioAssay AID1159580 (chemical genetic matrix, 2015).
Values joined by “and” are separate entries in the source; they are usually repeats but may differ in a detail not shown here. Identical values can stand only once. Hit rate of the full screen: of about 5,500 compounds, about 2,000 (36%) were called active. Roughly 18% stayed inconclusive and do not appear here. Cut-off read from the data, not from the text of the source: active = normalized growth mostly below about 0.91 (no sharp cut-off); inconclusive = no clear call, values can overlap the other calls; inactive = mostly above about 0.92. The list shows a part of the results.

Experiment: chemical genetic growth profiling, strain panel (AID 1159580);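 note: tested at 20 µM; growth read once vehicle control cultures reached saturation at 30 °C; 1 = growth at the plate median or of vehicle wells; lower values mean less growth of the strain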
Conditions: S. cerevisiae deletion strains, growth OD
[1] = locus YMR307W, strain GAS1, active compounds read low

Measured: normalized growth

Nc1nc2c(nc(Br)n2C2OC3COP(=O)(O)O[C@@H]3C2O)c(=O)[nH]1 (stereo partly drawn)
inactive: locus YAL040C, strain CLN3, active compounds read low 0.947 | locus YDR363W, strain ESC2, active compounds read low 0.993 | locus YER002W, strain NOP16, active compounds read low 1.02 | locus YGR229C, strain SMI1, active compounds read low 1.02 | [1] 0.998 | locus YNL153C, strain GIM3, active compounds read low 1.05 | locus YNL175C, strain NOP13, active compounds read low 1.02 | locus YNL197C, strain WHI3, active compounds read low 1.01 | locus YNL224C, strain SQS1, active compounds read low 1.02 | locus YOR083W, strain WHI5 (second series), active compounds read low 1.02

COc1cc(OC)c(-c2c(OC)cc(OC)cc2OC)c(OC)c1
inactive: locus YBR021W, strain FUR4, active compounds read low 1.05 | locus YBR229C, strain ROT2, active compounds read low 1.01 | locus YCL029C, strain bik1, active compounds read low 0.997 | locus YDL035C, strain GPR1, active compounds read low 1.02 | locus YDL074C, strain BRE1, active compounds read low 1.06 | locus YDL101C, strain DUN1, active compounds read low 1.03 | locus YDL185W, strain tfp1, active compounds read low 1.03 | locus YDL192W, strain arf1, active compounds read low 1.04 | locus YDR101C, strain arx1, active compounds read low 1.02 | locus YDR162C, strain NBP2, active compounds read low 1.04 | locus YDR318W, strain mcm21, active compounds read low 1.03 | locus YDR388W, active compounds read low 1.01 | locus YDR502C, strain sam2, active compounds read low 1.05 | locus YEL061C, strain CIN8, active compounds read low 1.01 | locus YER110C, active compounds read low 1.02 | locus YER155C, strain BEM2, active compounds read low 1.01 | locus YER167W, strain BCK2, active compounds read low 1.01 | locus YGL078C, strain dbp3, active compounds read low 1.05 | locus YGL086W, strain mad1, active compounds read low 1.04 | locus YGL248W, strain PDE1, active compounds read low 1.03 | locus YGR078C, strain PAC10, active compounds read low 1.06 | locus YGR135W, strain pre9, active compounds read low 1.07 | locus YGR252W, strain gcn5, active compounds read low 1.05 | locus YHR030C, strain SLT2, active compounds read low 0.998 | locus YHR079C, strain IRE1 (second series), active compounds read low 1.02 | locus YHR079C, strain IRE1, active compounds read low 0.998 | locus YHR094C, strain hxt1, active compounds read low 1.03 | locus YHR129C, strain ARP1, active compounds read low 1.01 | locus YHR200W, strain rpn10, active compounds read low 1.03 | locus YIL066C, strain RNR3, active compounds read low 1.02 | locus YIL073C, strain SPO22, active compounds read low 1.1 | locus YIL125W, strain kgd1, active compounds read low 1.01 | locus YIR030C, strain dcg1, active compounds read low 1.02 | locus YJL095W, strain BCK1, active compounds read low 1.09 and 0.999 | locus YJL134W, strain LCB3, active compounds read low 1.01 | locus YJL168C, strain set2, active compounds read low 1.02 | locus YJL187C, strain SWE1 (second series), active compounds read low 1.06 | locus YJR066W, strain TOR1, active compounds read low 0.953 | locus YJR075W, strain HOC1, active compounds read low 1.04 | locus YKL009W, strain mrt4, active compounds read low 1.06 | locus YKL068W, active compounds read low 0.993 | locus YKL085W, strain MDH1 (second series), active compounds read low 1.01 | locus YKL085W, strain MDH1, active compounds read low 1.01 | locus YKL190W, strain CNB1, active compounds read low 1.02 | locus YKR001C, strain vps1, active compounds read low 1.05 | locus YLR039C, strain RIC1, active compounds read low 1.07 | locus YLR058C, strain SHM2, active compounds read low 1.04 | locus YLR102C, strain apc9, active compounds read low 1.01 | locus YLR113W, strain HOG1, active compounds read low 1 | locus YLR262C, strain YPT6, active compounds read low 1.09 | locus YLR268W, strain sec22, active compounds read low 1.02 | locus YLR371W, strain rom2, active compounds read low 1.02 | locus YLR418C, strain cdc73, active compounds read low 1.13 | locus YML016C, strain PPZ1, active compounds read low 1.02 | locus YML032C, strain rad52, active compounds read low 1.04 | locus YML124C, strain tub3, active compounds read low 1.02 | locus YMR078C, strain ctf18, active compounds read low 1.02 | locus YMR223W, strain ubp8, active compounds read low 1.04 | [1] 1.07 | locus YNL067W, strain RPL9B, active compounds read low 1.05 | locus YNL183C, strain NPR1, active compounds read low 0.948 | locus YNL233W, strain BNI4, active compounds read low 1.07 | locus YNL250W, strain rad50, active compounds read low 1.06 | locus YNL271C, strain bni1, active compounds read low 1.02 | locus YNL298W, strain CLA4, active compounds read low 1.03 | locus YNL307C, strain MCK1, active compounds read low 1.03 | locus YNR052C, strain pop2, active compounds read low 1.04 | locus YOL006C, strain TOP1, active compounds read low 1.15 | locus YOL012C, strain htz1 0.971 | locus YOL147C, strain pex11, active compounds read low 1.03 | locus YOR061W, strain CKA2, active compounds read low 1.02 | locus YOR069W, strain VPS5, active compounds read low 1.01 | locus YOR136W, strain idh2, active compounds read low 1.03 | locus YOR144C, strain elg1, active compounds read low 1.02 | locus YOR184W, strain ser1, active compounds read low 1.04 | locus YOR231W, strain MKK1, active compounds read low 0.976 | locus YOR316C, strain cot1, active compounds read low 1.03 | locus YPL256C, strain CLN2, active compounds read low 0.997 | locus YPR119W, strain clb2, active compounds read low 1.01 | locus YPR141C, strain kar3, active compounds read low 1.02 | locus YPR163C, strain tif3, active compounds read low 1.03 | locus YPR167C, strain met16, active compounds read low 1.03 | strain wtn01, active compounds read low 1.03
